An excerpt weighted towards active compounds, which were near 3.1% of everything screened.
IkB sig inh: IkB pathway inhibition in ABC-DLBCL cells; actives 0.04% (n = 110,000); Potency, µM (doses to about 57.1 µM), without a hit: at the top dose IkBa stabilization activation; ABC-DLBCL IkBa-CBG/CBR dual luciferase ratio, 4 h; response scale: scaled: untreated 0%, proteasome inhibitor 100%; active means well fitted curve in the direction sought with a large enough effect in the signal ratio, not every such curve was filed as active; inconclusive means small, poorly fitted or top-dose-only effect, or a change in a side signal; the % refers to the signal ratio;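 further: the direction sought is a rising ratio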
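In this assay, an IκBα–CBG68 fusion accumulates when IKK-driven degradation is blocked; native CBR normalizes for cell number. OCI-Ly3 cells were treated 4 h with compound and doxycycline, then green and red light read after Chroma-Glo addition.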
HEK293 cAMP ctrl: counter-screen for TSHR agonists: cAMP increase in parental HEK293. Potency, µM (titrated, usually from 57.1 µM), without a hit: top-dose activation, usual class: activators. actives 2.5% (n = 73,000). AID 938. parental HEK293 CNG cAMP sensor, membrane potential fluorescence; further: % of control where 0% means no effect; nearly all actives have a fitted effect of over 55% in size
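Parental HEK 293 cells stably expressing a cAMP-gated CNG channel were loaded with membrane potential dye containing 100 uM RO 20-1724 for 60 min. Compound added for 30 min; depolarization read as fluorescence intensity at 590 nm.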
Imprint erasure: inducers of genomic imprint erasure in mouse ES cells; mouse ES Peg3-LacZ reporter, beta-gal luminescence, 40 h; Potency, µM (series often up to 60.7 µM), inactives show at the highest dose activity change, positive = activation, hits mostly activators; actives 0.02% (n = 110,000); AID 1948
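Readout: BetaGlo luminescence (5 min, room temp) for LacZ from the normally silent maternal Peg3 allele in female Peg3LacZ-Neo ES cells. Cells 300/well, 40 h, 37C, 5% CO2. Data normalized per plate to negative controls.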
TSHR ag: activates the human thyroid stimulating hormone receptor. P16473. HEK293-CNG-TSHR cells (CNG channel as cAMP sensor), membrane potential dye, cAMP. Potency, µM (series often up to 57.1 µM), without a hit: at the highest dose activation, most hits filed as activators. actives 0.48% (n = 73,000); active means well fitted activation curve with a large enough effect in the main read-out, with a control signal flat, not every such curve was filed as active; inconclusive means small, poorly fitted or top-dose-only effect, or a change in a side signal; inactive means no such curve, though single readings can be large or run the other way; % of control where 0% means no effect;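 further: the control signal comes from parental cells without the receptor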
Target sequence (P16473 whole entry, looked up): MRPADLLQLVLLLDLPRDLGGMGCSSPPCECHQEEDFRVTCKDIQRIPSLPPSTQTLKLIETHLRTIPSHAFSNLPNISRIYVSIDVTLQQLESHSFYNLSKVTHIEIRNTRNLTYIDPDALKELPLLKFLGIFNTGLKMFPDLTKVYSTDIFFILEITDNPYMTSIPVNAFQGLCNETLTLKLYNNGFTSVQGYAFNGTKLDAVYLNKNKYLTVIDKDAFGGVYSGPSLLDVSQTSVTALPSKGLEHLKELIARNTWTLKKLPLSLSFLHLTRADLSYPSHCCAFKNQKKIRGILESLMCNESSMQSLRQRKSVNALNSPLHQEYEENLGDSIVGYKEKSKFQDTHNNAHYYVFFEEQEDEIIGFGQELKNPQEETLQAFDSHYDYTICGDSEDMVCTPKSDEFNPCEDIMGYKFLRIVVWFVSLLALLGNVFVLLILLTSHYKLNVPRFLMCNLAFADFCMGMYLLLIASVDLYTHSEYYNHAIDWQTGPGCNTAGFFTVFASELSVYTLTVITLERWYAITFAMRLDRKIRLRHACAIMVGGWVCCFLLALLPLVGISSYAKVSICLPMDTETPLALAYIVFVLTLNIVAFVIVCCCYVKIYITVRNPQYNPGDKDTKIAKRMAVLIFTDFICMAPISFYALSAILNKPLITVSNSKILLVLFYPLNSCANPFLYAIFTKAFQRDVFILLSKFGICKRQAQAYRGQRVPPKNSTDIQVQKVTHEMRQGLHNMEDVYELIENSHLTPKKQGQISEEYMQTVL
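cAMP rise detected as CNG-channel membrane depolarization by fluorescent dye (emission 590 nm), 30 min after compound, following 60 min dye loading containing 100 uM RO 20-1724 at room temperature. Cells: TSHR/CNG HEK 293, with parental CNG HEK 293 as control.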
p53ts 32C kill: p53ts cell cytotoxicity, permissive temperature | Potency, µM (doses to about 46.1 µM), for inactives: top-dose activity change, negative = cytotoxicity, usual class: cytotoxic | actives 0.93% (n = 130,000) | H1299-p53A138V at 32C, ATP luminescence viability, 24 h | AID 924;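 further: 0% = DMSO and -100% = full killing by reference compound; nearly all actives have a fitted effect of over 55% in size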
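ATP-content luminescence (ATPlite) read-out after 24 h compound exposure at 32C in H1299-p53A138V cells (600/well). Tested up to 46 uM. Normalized to DMSO (0%) and 100 uM tamoxifen (100% killing); Hill-fit AC50.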
p53ts 39C tox: p53ts cell cytotoxicity, nonpermissive temperature; H1299-p53A138V viability at 39C, ATP luminescence, 24 h; Potency, µM (titrated, usually from 46.1 µM), inactives show at the top dose activity change, negative = cell killing, actives largely listed as cytotoxic; actives 1.5% (n = 130,000); AID 902; further: on the % scale 0 is the no-effect control and ±100 the full control effect; nearly all actives have a fitted effect of over 55% in size
The depositor's hits bear a star; ? = inconclusive; . = no result shown; ! = not confirmed by another sample; [ ] = remark or other dose. Unless noted, the call rests on the fitted dose curve; in most records, active means well fitted curve in the direction sought with a large enough effect; inconclusive means small, poorly fitted or top-dose-only effect, or another doubt; inactive means no such curve, though single readings can be large; an effect the other way counts as inactive or inconclusive. Potency means the concentration at half of the fitted maximal effect.

SMILES | IkB sig inh | HEK293 cAMP ctrl | Imprint erasure | TSHR ag | p53ts 32C kill | p53ts 39C tox
COc1ccc(/C=C2\SC(=N)N(c3nccs3)C2=O)cc1OC | . | . | . | . | ? | 14µM*
CC(C)CCn1c(/C=C/c2ccccc2)nc2ccccc21 | ? | . | -6%[10.9 µM] | . | ? | ?
Cc1cccc(Cn2c(SCc3ccc(C(=O)NCCc4ccccc4)cc3)nc3cccnc32)c1 | . | . | . | . | -6% | .
CCCn1c(=O)c2ccccc2n2c(SCCOc3ccc(C)cc3)nnc12 | -4% | 20µM* | -1% | ? | 9% | 9%
O=C(Nc1cnccn1)c1cccc(C(F)(F)F)c1 | 5% | 20µM* | 11% | ? | 0% | 5%
Cc1ccc(C)c(Nc2nn3c(=O)c4ccc(C(=O)NCCc5ccccc5)cc4nc3s2)c1 | ? | . | 23%[10.9 µM] | . | -6% | 3.2µM*
CCC1CCCCN1S(=O)(=O)c1ccc(C(=O)Nc2nnc(-c3cccs3)o2)cc1 (stereo not drawn) | 3% | 6% | -26% | 10% | 2% | 16µM*
COC(=O)[C@H](C)[C@@H]1C[C@@]1(C)[C@@H](NC(=O)OCc1ccccc1)c1ccccc1 | . | 16µM* | -17% | ? | 13% | -5%
C=C(C)C(=O)OCC1CN2C(CCC(C)C2c2ccc(Br)cc2)C(=O)O1 (stereo not drawn) | . | 1.6µM*! | . | ? | 0%[9.22 µM] | -7%[9.22 µM]
COC(=O)c1ccc(CSc2nc3c([nH]c4ccccc43)c(=O)n2-c2cc(C)cc(C)c2)o1 | 2% | . | -4%[10.9 µM] | . | 16% | 16µM*
Cc1cc(Cl)ccc1OC(C)C(=O)Nc1ccccc1N1CCOCC1 (stereo not drawn) | ? | 25µM* | -6% | ? | -5% | -11%
Cc1ccc(NC(=O)N2CCc3ccccc32)cc1 | . | . | . | . | 4.5µM* | 5µM*
COc1ccc(-c2csc(N(CC3CCCO3)C(=O)c3ccco3)n2)cc1 (stereo not drawn) | ? | 20µM* | -16% | ? | -1% | -21%
CCCn1c(-c2ccc(F)cc2)nc2c(NCCN3CCCC3)nc(C)nc21 | . | ? | -13% | ? | -4% | -1%
COc1ccc(-c2nc3nc(C)cc(Nc4ccc(C(C)=O)cc4)n3n2)cc1 | 1% | . | -13%[10.9 µM] | . | -20% | ?
CCN(c1cccc(C)c1)S(=O)(=O)c1cc(Br)cc2c1N(C(C)=O)C(C)C2 (stereo not drawn) | ? | . | -6%[10.9 µM] | . | 27% | 8%
Cc1cc2ccc(=O)oc2cc1OC[C@@H](O)C(C)(C)O | 3%[11.4 µM] | -6% | -3% | -10% | 1% | -3%
CC(=O)N1CCCc2cc(S(=O)(=O)N(C)CCC#N)ccc21 | -1% | 3% | -9% | -2% | 4% | -13%
COc1ccc(CNC(=O)c2ccc3c(c2)nc2n3CCCCC2)cc1 | ? | . | 5%[10.9 µM] | . | -26% | ?
Cc1ccnc(NC(c2cc(C)ccc2O)c2ccc3cccnc3c2O)c1 (stereo not drawn) | ? | . | -14%[10.9 µM] | . | ? | 13µM*
CCn1nnnc1NCc1cccn1C | -2% | 25µM* | -18% | ? | -1% | 2%
Cc1ccc2[nH]c(=O)c(CN(Cc3ccccc3)Cc3nnnn3C3CCCC3)cc2c1 | ? | 25µM* | 19% | ? | ? | -24%
COc1ccc(N(C(=O)Cn2nnc3ccccc32)C(C(=O)NCc2ccco2)c2ccc(C)o2)cc1 (stereo not drawn) | -1% | 27% | -17% | 25µM* | 7% | -3%
COc1ccc(-n2c(C)nc3c(cnn3-c3ccc(C)c(C)c3)c2=O)cc1 | 1% | -1% | -17% | 13% | 12% | 5%

Bioassay records from PubChem BioAssay.
